Assay outcomes: PubChem BioAssay, National Center for Advancing Translational Sciences (NCATS)
This is a sample that favours compounds with a hit; in the whole collection about 0.54% have one here.
Vif-APOBEC3F blk: Vif-A3F binding inhibition; HeLa A3F-eYFP + Vif (tagged APOBEC3F with the HIV-1 protein that degrades it), YFP fluorescence increase; Potency, µM (series often up to 46.1 µM); actives 0.2% (n = 390,000); AID 602313; note: nearly all actives have a fitted effect of over 65% in size
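Fluorescence increase (Ex 488/Em 500-530) after overnight compound treatment at 37 deg C flags inhibition of Vif-driven A3F-eYFP loss in stable HeLa A3F-eYFP/Vif cells seeded overnight beforehand.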
MBNL1-CUG inh: MBNL1-poly(CUG) RNA binding inhibition | actives 0.036% (n = 280,000) | Potency, µM (highest dose often 57.5 µM), most hits filed as inhibitors | Q9NR56 | TR-FRET MBNL1-His/biotin-(CUG)12 binding, 665/545 ratio; active = well fitted inhibition curve with a large enough effect in the signal ratio, with a control signal flat, not every such curve was filed as active; inconclusive = small, poorly fitted or top-dose-only effect, or effect the other way, or a change in a side signal; inactive = no such curve, though single readings can be large or run the other way; the % refers to the signal ratio
Target sequence (Q9NR56 whole entry, looked up): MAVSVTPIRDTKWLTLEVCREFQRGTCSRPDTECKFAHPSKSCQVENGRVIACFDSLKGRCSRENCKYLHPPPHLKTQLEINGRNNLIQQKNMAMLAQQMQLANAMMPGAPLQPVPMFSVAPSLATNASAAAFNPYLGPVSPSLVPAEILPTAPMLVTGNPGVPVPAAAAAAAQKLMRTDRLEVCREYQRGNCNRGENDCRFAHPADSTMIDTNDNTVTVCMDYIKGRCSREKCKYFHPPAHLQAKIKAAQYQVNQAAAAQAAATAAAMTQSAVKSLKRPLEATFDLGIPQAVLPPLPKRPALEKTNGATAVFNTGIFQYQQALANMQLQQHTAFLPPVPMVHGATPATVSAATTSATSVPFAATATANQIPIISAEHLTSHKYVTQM
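Inhibition of protein-RNA binding appears as loss of TR-FRET between terbium anti-His antibody on MBNL1-His and streptavidin-XL665 on biotin-(CUG)12. Activity is normalized to buffer-only and uninhibited-complex controls.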
Vif-A3G inh: blocks the Vif interaction with human APOBEC3G | Q9HC16 | HeLa A3G-eYFP + Vif (tagged APOBEC3G with the HIV-1 protein that degrades it), YFP fluorescence, overnight | Potency, µM (highest dose often 46.1 µM), usual class: inhibitors | actives 0.076% (n = 410,000) | AID 602310; note: nearly all actives have a fitted effect of over 60% in size
Target sequence (Q9HC16 whole entry, looked up): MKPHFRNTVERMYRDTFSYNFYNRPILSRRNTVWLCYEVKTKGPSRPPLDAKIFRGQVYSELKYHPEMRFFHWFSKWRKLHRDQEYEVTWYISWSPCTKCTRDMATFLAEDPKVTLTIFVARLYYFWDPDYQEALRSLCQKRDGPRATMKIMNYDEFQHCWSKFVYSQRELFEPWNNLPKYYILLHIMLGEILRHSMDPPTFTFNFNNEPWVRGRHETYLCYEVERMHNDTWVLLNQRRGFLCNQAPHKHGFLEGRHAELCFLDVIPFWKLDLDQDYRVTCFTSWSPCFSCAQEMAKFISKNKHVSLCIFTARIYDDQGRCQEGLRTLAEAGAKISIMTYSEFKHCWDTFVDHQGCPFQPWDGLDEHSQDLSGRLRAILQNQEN
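Read-out is eYFP fluorescence (Ex 488/Em 500-530) from Vif-expressing HeLa A3G-eYFP cells; more signal means A3G escaped Vif-mediated degradation. Cells plated overnight, compound pinned in, incubated overnight at 37 deg C.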
uPA surface inh: blocks generation of uPA at the cell surface. actives 0.31% (n = 330,000). AID 540303. Potency, µM (series often up to 38.3 µM), actives largely listed as inhibitors. cell surface uPA generation assay, qHTS; active = well fitted inhibition curve with a large enough effect; inconclusive = small, poorly fitted or top-dose-only effect; inactive = no such curve, though single readings can be large or run the other way; tested in mouse RAW 264.7 cells; note: nearly all actives have a fitted effect of over 55% in size
BCR signal inh: inhibitors of chronic active B-cell receptor signaling; Potency, µM (series often up to 46.1 µM), most hits filed as inhibitors; AID 493014; ABC-DLBCL IkBa-CBG/CBR reporter, luminescence ratio, 4 h; actives 0.05% (n = 340,000); active = well fitted inhibition curve with a large enough effect in the signal ratio, with a control signal flat, not every such curve was filed as active; inconclusive = small, poorly fitted or top-dose-only effect, or effect the other way, or a change in a side signal; the % refers to the signal ratio
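Concentration-response series (up to 46 uM) were applied to TMD8 dual-reporter cells for 4 h at 37C with doxycycline. Green/red ratio, after filter-overlap correction, defined %Activity; red signal alone was normalised to basal cells and zero luminescence.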
TCR act: activators of T cell receptors | 330,000 tested, under 10 active | primary human leukocytes, anti-CD3, IL-2 HTRF, 48 h | Potency, µM (titrated, usually from 9.22 µM), actives largely listed as activators | AID 504894
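IL-2 produced over 48 hr by a-CD3 bead-stimulated primary human leukocytes exposed to compounds was detected with a homogeneous time-resolved FRET immunoassay, 665nm acceptor signal after 320nm excitation.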
MBNL1-CUG FRET: blocks human MBNL1 binding to CUG repeat RNA, TR-FRET validation | shares compounds with MBNL1-CUG inh | TR-FRET MBNL1-His / biotin-(CUG)12 binding, 60 min | Potency, µM (highest dose often 57.6 µM), usual class: inhibitors | actives 50% (n = 140)
MBNL1-CUG Alpha: MBNL1-CUG RNA binding inhibition, AlphaScreen validation; actives 30% (n = 140); AID 493205; AlphaScreen MBNL1-His / biotin-(CUG)12 binding; shares compounds with MBNL1-CUG inh; Potency, µM (doses to about 57.7 µM), hits mostly inhibitors
Menin-MLL HTRF: counter-screen for MBNL1-poly(CUG) RNA binding inhibitors; shares compounds with MBNL1-CUG inh; His-Menin/biotin-MLL peptide TR-FRET counterscreen; actives 20% (n = 120); Potency, µM (titrated, usually from 57.6 µM), actives largely listed as inhibitors; AID 651843
Numbers stand for hits; – = inactive; ? = inconclusive; · = no result shown. Unless noted, calls come from the whole dose curve; as a rule, active = well fitted curve in the direction sought with a large enough effect; inconclusive = small, poorly fitted or top-dose-only effect, or another doubt; inactive = no such curve, though single readings can be large; an effect the other way counts as inactive or inconclusive.

SMILES	Vif-APOBEC3F blk	MBNL1-CUG inh	Vif-A3G inh	uPA surface inh	BCR signal inh	TCR act	others
Cc1ccc(NC(=O)c2cnn3c2NC(=C2CC2)C=C3C(F)F)cc1	·	·	–	·	·	·
Cc1ccc(NC(=O)c2sc3nc(-c4cccs4)ccc3c2N)cc1F	?	·	–	·	·	·
CSc1nnc(C)c(/C=C/Nc2ccc(F)cc2F)n1	–	?	–	–	–	–
C=CC(=O)Nc1cccc(N(C)c2ccnc(Nc3ccc(N4CCN(C)CC4)cc3)n2)c1	–	·	–	10µM	·	–
CC(C)c1cc(=O)oc2c3c4c(cc12)CCCN4CCC3	?	?	?	–	?	·
O=C(Nc1ccc(Cl)cc1Cl)[C@@H]1CC=C[C@@H]2CCN(C3CCCCC3)C(=O)[C@@H]21	·	·	–	·	·	·
CC(=O)NC(c1cc(F)c2cccnc2c1O)C(C)C (stereo not given)	·	·	·	·	–	·
CC(=O)NC(c1cc(Cl)c2cccnc2c1O)C1CC1 (stereo not given)	?	·	5.01µM	3.98µM	–	–
Cc1onc(-c2c(F)cccc2Cl)c1C(=O)O/N=C(\N)c1ccc([N+](=O)[O-])o1	–	?	22µM	–	–	–
C(=C\c1ccnc2ccccc12)/c1ccc(N(Cc2ccccc2)Cc2ccccc2)cc1	·	·	–	·	·	·
Cc1cc(Nc2ccccc2)nc(NCc2ccccc2)n1	–	39.8µM	?	–	?	–	MBNL1-CUG FRET=?;MBNL1-CUG Alpha=3.66µM;Menin-MLL HTRF=–
Cc1cc(Br)ccc1NC(=O)COC(=O)c1ccccc1OCC(=O)N(C)C	·	·	–	·	·	·
O=C(Nc1ccc(Br)cc1F)c1cnn2c1NC(=C1CC1)C=C2C(F)F	·	·	–	·	·	·
O=C1S/C(=C\c2ccc(N3CCOCC3)o2)C(=O)N1c1ccccc1	?	–	4.5µM	–	–	–
CN(C)c1ccc(C=O)cc1Cl	·	·	–	·	·	·
C(=C\c1ccnc2ccccc12)/c1cc2c3c(c1)CCCN3CCC2	·	·	–	·	·	·
O=C(CS(=O)c1ccccc1[N+](=O)[O-])Oc1ccc(Br)cc1 (stereo not given)	–	?	–	–	–	–
Cc1cnnc2ccccc12	·	·	–	·	·	·
COc1ccc(NCc2cc3cc4c(cc3n(CC(=O)Nc3cc(C)ccc3C)c2=O)OCCO4)cc1	12.6µM	·	?	·	·	·
Cc1ccc(C(=O)NCCN2C3=NC[C@H](C(C)C)N3C[C@H]2Cc2ccc(O)cc2)cc1Br	–	39.8µM	–	–	?	–	MBNL1-CUG FRET=41.1µM;MBNL1-CUG Alpha=?;Menin-MLL HTRF=–
COc1ccc2nc(SCC(=O)Nc3ccc4sc(C)nc4c3)c(C#N)cc2c1	22µM	–	–	–	–	–
Cc1cnc2c(C)cccc2c1/C=C/c1ccc(N(C)C)cc1	·	·	–	·	·	·
CCC(C)Sc1ccc(-c2nc3cnccn3c2NC2CCCCC2)cc1 (stereo not given)	?	·	?	–	?	–
c1coc(C2Nc3ccccc3C3OCCC23)c1 (stereo not given)	–	–	–	–	–	–
CCOc1cccc(/C=N/NC(=O)c2cccnc2)c1O	–	–	–	10µM	?	–
SMILES	Vif-APOBEC3F blk	MBNL1-CUG inh	Vif-A3G inh	uPA surface inh	BCR signal inh	TCR act	others
CS(=O)(=O)c1ccc(S(=O)CC(=O)Oc2ccc(Cl)cc2)c([N+](=O)[O-])c1 (stereo not given)	–	?	?	?	18µM	–
O=C1c2ccccc2C(=O)C12OC2c1cccc2ccccc12 (stereo not given)	–	25.1µM	–	–	?	–	MBNL1-CUG FRET=–;MBNL1-CUG Alpha=?;Menin-MLL HTRF=–
COC(=O)N1C(=O)[C@@](c2ccccc2)(C2CCCC2)N1C(=O)OC	–	–	?	7.1µM	?	–
O=C(C[n+]1cc(Br)cc2ccccc21)c1ccc(O)c(O)c1	·	·	–	·	·	·
C=C1C=C(C(F)F)n2ncc(C(=O)NCc3ccccc3OC)c2N1	·	·	–	·	·	·
COc1cccc(/C=N/NC(=O)c2[nH]nc3c2CCc2ccccc2-3)c1	–	·	?	–	17.8µM	–
Cc1ccccc1CN1[C@H]2CCCC[C@@H]2OCCS1(=O)=O	·	·	–	·	·	·
CCN1C/C(=C/c2ccc(N3CCOCC3)cc2)C(=O)/C(=C/c2ccc(N3CCOCC3)cc2)C1	25.1µM	–	10µM	–	?	–
COc1ccc(/C=C/c2nccc3ccccc23)cc1OC	·	·	–	·	·	·
Cc1cc(C(=O)COC(=O)c2ccc[nH]c2=O)c(C)n1-c1ccccc1F	–	–	–	2.8µM	–	–
CN(C)c1ccc(C2C=C(c3ccccc3)Nc3nnnn32)cc1 (stereo not given)	25µM	·	?	·	·	·
COc1ccc(-c2cc(=O)c3cc(F)ccc3[nH]2)cc1	–	–	–	–	–	–
Cc1c(C(=O)N/N=C/c2ccc(Cl)cc2)[nH]c2ccc(Cl)cc12	?	–	–	0.35µM	?	–
CCNC(=O)N1CCN(/[N+]([O-])=N/Oc2ccc([N+](=O)[O-])cc2[N+](=O)[O-])CC1	·	·	–	·	·	·
Cc1ccc(NC2c3ncccc3C(=O)N2Cc2cccs2)cc1 (stereo not given)	–	39.8µM	–	–	–	–	MBNL1-CUG FRET=51.7µM;MBNL1-CUG Alpha=25.9µM;Menin-MLL HTRF=–
COc1cc2ccccc2cc1C(=O)OCC(=O)Nc1ccc(Br)cc1	·	·	–	·	·	·
C=C(CC[C@]12OC(C(=O)O)C(O)(C(=O)O)C(C(=O)O)(O1)C(OC(=O)/C=C/[C@@H](C)C[C@@H](C)CC)C2O)[C@@H](OC(C)=O)[C@H](C)Cc1ccccc1 (stereo not given in full)	·	·	–	·	·	·
Cc1cc2c(c(=O)n1CCN(C)C)C(c1ccccc1Br)C(C#N)=C(N)O2 (stereo not given)	–	10µM	–	–	–	–	MBNL1-CUG FRET=13µM;MBNL1-CUG Alpha=–;Menin-MLL HTRF=25.9µM
OCC1OC(n2cnc3c(NC4CCCCC4)ncnc32)C(O)C1O (stereo not given)	–	–	–	–	12.6µM	–
COc1ccc(/C=C2\CCC/C(=C\C=N\N(C)C)C2=O)cc1	–	·	–	11µM	?	–
NC(=NCc1ccc2c(c1)OCO2)NC(=O)c1ccccc1	–	·	–	–	–	–	MBNL1-CUG FRET=13µM;MBNL1-CUG Alpha=13µM;Menin-MLL HTRF=–
CC(C(Sc1ccccc1N)c1ccccc1)[N+](=O)[O-] (stereo not given)	–	–	?	11.2µM	–	–
